Experimental data as given in publication PMC8159961, “Exploring protein hotspots by optimized fragment pharmacophores” (Nature Communications, 2021).

Each compound was assayed against 5-HT1A receptor (human, UniProt P08908) (assay: primary screen, binary call; higher = more effect of the substance). Settings: 10 µM; call rule not given here.
5-HT1A receptor, sequence (P08908 whole entry, looked up): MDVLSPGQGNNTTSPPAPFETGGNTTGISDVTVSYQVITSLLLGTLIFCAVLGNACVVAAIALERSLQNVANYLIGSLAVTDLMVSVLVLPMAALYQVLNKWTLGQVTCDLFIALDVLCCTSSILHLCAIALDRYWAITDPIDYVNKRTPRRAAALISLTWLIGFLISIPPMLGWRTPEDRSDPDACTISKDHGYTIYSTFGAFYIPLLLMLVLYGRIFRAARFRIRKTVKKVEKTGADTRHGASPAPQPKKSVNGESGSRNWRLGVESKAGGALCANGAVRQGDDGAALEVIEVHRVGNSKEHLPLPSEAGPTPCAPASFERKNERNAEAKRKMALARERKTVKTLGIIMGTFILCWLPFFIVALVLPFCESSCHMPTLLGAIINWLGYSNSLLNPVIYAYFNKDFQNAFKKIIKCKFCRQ
Parameters: hit call from the mean of at least two separate experiments
Procedure: GPCR radioligand binding assays were performed in HEK293 cells with stable expression of human 5-HT1A, 5-HT6, and 5-HT7b receptors (prepared with the use of Lipofectamine 2000). Non-specific binding was defined with 10 µM of 5-HT in 5-HT1AR and 5-HT7R binding experiments, whereas 10 µM of mianserin was used in 5-HT6R assays, respectively. Each compound was tested at 10 µM concentration. Results were expressed as means of at least two separate experiments.
In the case of O=C1NC(=O)/C(=C\c2cccs2)N1, the 5-HT1 is reported as 0 (inactive).
NCC1(c2ccccc2)CCOCC1 was tested, and the 5-HT1 was 0 (inactive).
Oc1ccc(-n2cncn2)cc1 was tested, and the 5-HT1 was 0 (inactive).
For CCc1nccn1CC(=O)O, the 5-HT1 was 0 (inactive).
With Cc1ccc(-c2ccc(O)cc2)cc1 the 5-HT1 was 0 (inactive).
With CS(=O)(=O)c1ccc(OC(F)(F)F)cc1 the 5-HT1 was 0 (inactive).
With NC(=O)N1CCC(C(=O)O)CC1 the 5-HT1 was 0 (inactive).
NC1CCc2ccccc21 (stereo not shown) was tested, and the 5-HT1 was 0 (inactive).
For N[C@H]1c2ccccc2C[C@H]1CO, the 5-HT1 was 0 (inactive).
CC(=O)c1ccc2c(c1)CCCN2 was tested, and the 5-HT1 was 0 (inactive).
O=C(c1ccccc1)N1CCC(CO)CC1 was tested, and the 5-HT1 was 0 (inactive).
For CC1C(=O)NC(=O)N1c1ccc(Cl)cc1 (stereo not shown), the 5-HT1 was 0 (inactive).
For O=C(O)C1CCCN(C(=O)N2CCCC2)C1 (stereo not shown), the 5-HT1 was 0 (inactive).
Brc1ccc(-c2ccon2)cc1 was tested, and the 5-HT1 was 0 (inactive).
O=C1CCC(=O)N(c2ccccc2)N1 was tested, and the 5-HT1 was 0 (inactive).
In the case of O=C(O)c1cccc(Nc2ncccn2)c1, the 5-HT1 is reported as 0 (inactive).
For Oc1nnc(-c2ccccc2)o1, the 5-HT1 was 0 (inactive).
For Fc1ccc2c(C3CCNCC3)c[nH]c2c1, the 5-HT1 was 1 (active).
For Nc1ccc(SC(F)F)cc1, the 5-HT1 was 0 (inactive).
In the case of N#Cc1ccc(C(=O)N2CCOCC2)cc1, the 5-HT1 is reported as 0 (inactive).
In the case of Nc1ccc(-c2ccccc2)cc1C(=O)O, the 5-HT1 is reported as 0 (inactive).
In the case of Cc1nccn1Cc1cccc(C#N)c1, the 5-HT1 is reported as 0 (inactive).
With O=C1CNCCN1c1ccccc1 the 5-HT1 was 0 (inactive).
With O=C1NC2(CCCC2)Nc2ccccc21 the 5-HT1 was 0 (inactive).
With Clc1ccc2nnnn2n1 the 5-HT1 was 0 (inactive).
With CCCN1C(=O)CC(=O)NC1=S the 5-HT1 was 0 (inactive).
O=c1[nH]c2c(s1)CCC2 was tested, and the 5-HT1 was 0 (inactive).
COC(=O)c1c(C)nc(C2CC2)[nH]c1=O was tested, and the 5-HT1 was 0 (inactive).
O=C(c1ccncc1)N1CCNCC1 was tested, and the 5-HT1 was 0 (inactive).
With O=C1CCN(c2ccccn2)CC1 the 5-HT1 was 0 (inactive).
O=C(O)C1CCN(c2ncccn2)CC1 was tested, and the 5-HT1 was 0 (inactive).
With O=C(c1ccccc1F)N1CCNCC1 the 5-HT1 was 0 (inactive).
For Cc1cc(C)c2c(=O)[nH]n(C)c2n1, the 5-HT1 was 0 (inactive).
With O=C(O)c1ccc(CN2CCOCC2)cc1 the 5-HT1 was 0 (inactive).
With COc1ccc(CN2CCNCC2)cc1F the 5-HT1 was 0 (inactive).
O=C1CSC(Nc2ccc(F)cc2)=N1 was tested, and the 5-HT1 was 0 (inactive).
In the case of Cc1cnc(C(F)(F)F)cn1, the 5-HT1 is reported as 0 (inactive).
In the case of N#CC1CCS(=O)(=O)C1 (stereo not shown), the 5-HT1 is reported as 0 (inactive).
In the case of CN(C)c1cc(CN)ccn1, the 5-HT1 is reported as 0 (inactive).
In the case of O=C(CN1CCNCC1)c1ccccc1, the 5-HT1 is reported as 0 (inactive).
